Results: the supplement of paper PMC12632987
Positions count from the first letter of the chain named.

B1: uchl1_2_7570 (protein)
chain: KTVFVGVLVTLTSKDAKTGKTYKSRRTYIFTESSIEALAKEIKEDALAFQKDVGVPVTVDIKIYSTKEEVVKKTKAVLEKMAEELAKEGIKVNITGTVVK
B2: uchl1_89_7583 (protein)
chain: EEEREAAARARLRAILAATRAALERLIARWGVRDPEAQAALDALFANAERAIADPSTAAEALAKAEEAARRLLALAPPEKRADVRLATGRLLNALLGYVA
B3: uchl1_2_7563 (protein)
chain: ETVFVGVLVTLTAENAETGETFRSRRTYIFTESAIDALVAEIERDALAFREQTGVPVTVDIHIVSTDEAVVRRLEAALRAMAERLAAHGITVNISSTVVR
B4: uchl1_2_7573 (protein)
chain: KTVFVGIKVTLEAYDEKTGKTYRSTRTLIFTEEALEKAAEEVKELALNFKDAVGVPVTVNVHIVSTDEEVLERLKKLLEEMAKELAKEGITVNISGEVVK
B5: uchl1_89_7587 (protein)
chain: EEARREAARARLERVLAKTRARLEALLARMGAPDPAMVAALDALFDAARTALADPATAEAALAEAEAAARRLVELAPEEVKASVRLATGRLVIALRGYLA
B6: uchl1_89_7584 (protein)
chain: EEARRAAARERLRRVLAATRERLEALMAKWGVADPEAVAALEELFRHAELAIEDPERAEEALAKAEEAAKRLLALAPEERRADVRMATGRLLNRLLGYVA
B7: uchl1_2_7565 (protein)
chain: ETIFIGVLVTLTSRDEATGKVYRSRRTLIFTESAIDALVEEIKEDALAFKAQTGVPVTVNIHIVSTNEEVVEKLKKKLEEMAKELAKEGITVNISYTVVK
B8: uchl1_2_7556 (protein)
chain: KTVFVGVAIDLTSTNPETGEVFRSRRTLIGTASAIEAMAEEVRELILRFREETGGPVEVRILVVSSDEAVARRLVALLEAMAAELAAEGVTVTVTRRVLK
B9: uchl1_89_7579 (protein)
chain: EEERLARARERLRRVLAATRAELARLEARIGEVSPELAAARDALFAAAEAAIADPALAAAQLEAAEAAARRLVALTPPELRASVRLATGRLLNRLLGYAA
B10: uchl1_2_7572 (protein)
chain: KTVFVGVKVTLTAYDEKTGKTYKSTRTLIFTESALEAAAKEIEELALNFQDAVGVPVKVDVHVVSTDEEVLKRLKELLEKMAKKLAKKGIEVNISGEVVK
B11: uchl1_2_7559 (protein)
chain: KTKFVGVLVKVEAVDEKTGKVKKARRTFIGTEENIEKLVEEIEKYVLEFQKEHGKDVKVKIHGVVSDEETAEKLKKKLEEMKKRLEKEGIKVEIEVTVAK
B12: uchl1_2_7568 (protein)
chain: KTVFVGVKVTLTSENKETGKTYKSTHTLIFTESAIEKLVEEIERLALEFKDATGVPVKVDIEVYSTDEEVLKKLMKELKKMAERLKKEGIEVNITGTLVK
B13: uchl1_2_7558 (protein)
chain: KSEFVGVKVTITAEDPETGKVYVAKRTFIGLASDIEKLVEEVKKLVLEFKADKKVPVKVKIEAVVSSEETAERLKKELEKMKKELAKEGIEVEITVKVVK
B14: uchl1_2_7557 (protein)
chain: KSEFVGVLVTITARDEETGEVKVARRTFIGLAEDIEKLVEEIKKLVLEFKAQYNVPVEVDIKAVVSSEETAEKLKKELEKMKKELEKEGITVNIEVEVVE
B15: uchl1_89_7582 (protein)
chain: EEERLARAREHLRRVLAKTRAALDRLIARLGEPDPELVAAHEELLAAAEAAIADPERAEEYLAKAEEAAVRLVELAPPERRASFRLAVGRLINTLLGYAA
B16: uchl1_89_7580 (protein)
chain: EEERLRRARERLRRVLEATRAEVERLIARLGEPDPALVAAAEELFAAAEAALEDPERAAEYLARAEAAARRLVELAPPERRASFRLAVGRLVNTLLGYAA
B17: uchl1_2_7566 (protein)
chain: ETVFVGVKVTLTSYDEKTGKTYKSTRTLIFTESSIDAAVEEIRELALSFREQVGVPVKVEIHIVSTREEVLERLKEKLEEMAEELKEEGIEVEISGEVVK
B18: uchl1_2_7562 (protein)
chain: KPVFIGVLVTLTAEDKETGKTYRSRRTLIFTESAIEALAEEIKELALNFRDTVGVPVKVEIKVFSTDEAVVERTVAILEKMAEELAKEGIEVTITGEVVK
B19: uchl1_89_7577 (protein)
chain: EEERLEAARERLRRILARTRAEVERLLARLGEVPPELRAALDAFFAAAEAAIADPSTAEAALAEAEAAARRLVELAPPEYRASFRLALGRLVNALLGYAA
B20: uchl1_89_7574 (protein)
chain: DPRLDPATAARLRAIAERTEAALRRILTKAGVPQATIDAFLALVRAAADTTIADRAAAPAQLAALEAALRALTARVDPATAANVRLAMGPLLRLLEGVAQ
B21: uchl1_2_7560 (protein)
chain: KTQFVGVRVDITSLNPETGEVFRARRTLIGTEDSLEAMLEEVRRLVLDFKEQYGGETRVEIRITVSTEETGERAKRLAEELKEELEKEGIEVEVEVEVAK
B22: uchl1_89_7575 (protein)
chain: EAARREAARARLRRILAATEARVAALLARLGEVPPELAAARDAFFAAARAAIDDPATAAAALAAAEAAARRLVELAPPEYRASFRLATGRLLNALRGWAA
B23: uchl1_2_7569 (protein)
chain: KTVFVGVKVTLEAYDEKTGKRYRSRHTLIFTEDSIEALAKEIKELALDFQKDVGVPVTVNIEVYSTDEAVVKKTMAVLEKMAKELAKEGIKVNITGTVVK
B24: uchl1_89_7581 (protein)
chain: EAARLERAKAKLRAVLAATRAALDRLIARLGEPDPALVAARDALFAAAEAAIADPARAAEYLARAEAAARRLVELAPPERRASFRLAAGRLVNTLLGFAA
B25: uchl1_2_7555 (protein)
chain: ASQFVGVLVTITAKDEKTGKTYVSRRTLIGTAESIEKMVEEIKELVLRFKDITKAPVEVKIEVYVSTEETAERMEKELEKLKEELEKKGVKVEIEVHVVE
B26: uchl1_2_7571 (protein)
chain: ETVFVGVLVTLRARDAETGKEYRSRRTFIFTEDSIEALAEEIRELALAFQADVGVPVTVDIHIYSTKKEVVEKTKKVLEEMAKELAKEGITVNITGTVVK
B27: uchl1_2_7564 (protein)
chain: KTIFIGVLVELIAEDEETGKVYRSRHTYIFTESAIDALVEQIKEDALAFKEQTGVPVRVRIHIVSTNEEVVKKLKEKLEEMAEELKKEGIEVEISYTVVK
B28: uchl1_2_7567 (protein)
chain: KPVFIGVKLTLTSKDEKTGKTYKSTHTLIFTESAIDKLVEEIERLALEFQKATGVPVTANIEVYSTDKEVLEKLMKKLKEMAKRLAKEGIKVNIEGKLVE
B29: uchl1_2_7554 (protein)
chain: ETKFVGVLVEIESVNPETGKEYKSRRTLIGTASAIEKLAEEVLELVRTFKEKTKAPVKVKVTVYVSDEETAKKAEKEFKKLEEELKKEGVEVEVEVIVVK
B30: uchl1_89_7576 (protein)
chain: AEARAQAARARLRAVLAATRAEVERLLARLGEVDPALRAAFDAFFAAAEAAIADPSTAAAALAAAEAAARRLVELAPPEYRASFRLATGRLLNLLRGYAA
B31: uchl1_89_7578 (protein)
chain: B30 chain with A1E, E2A, A5L, Q6A, A14R, D34P, A36E, A60E, L94A
B32: uchl1_89_7586 (protein)
chain: EEERLAAARARLRRILAATRAELERLIASLGVRDPALEAALAAFFAHARRAIEDPATAEEALAAAEAAARELLALAPPEKRADFRLATGRLLNALLGYRA

target: UCHL1, P09936; test: median log2 fold change of GCK-ALFA target abundance (FLAG IP / Myc IP barcode read proportion) (log2 ratio); each designed protein is fused to an ALFA-tag nanobody in HEK293 cells to bring the named protein to FLAG-tagged glucokinase (GCK); Myc marks an untargeted standard; higher = target protein stabilised (more abundant); conditions: target protein: 3xFLAG-MCP-GCK-ALFA reporter; HEK293 landing pad (RPLP)
Sequence (P09936 whole entry, looked up, the tested form may be a part): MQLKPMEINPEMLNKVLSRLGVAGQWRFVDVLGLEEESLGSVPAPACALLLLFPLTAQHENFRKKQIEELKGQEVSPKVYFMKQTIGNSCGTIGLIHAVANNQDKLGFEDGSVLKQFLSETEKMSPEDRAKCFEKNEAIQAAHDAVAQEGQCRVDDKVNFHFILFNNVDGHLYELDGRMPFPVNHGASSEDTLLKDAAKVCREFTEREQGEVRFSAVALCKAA
Method in brief: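 Sequencing of reverse-transcribed, amplified circular RNA barcodes from anti-FLAG and anti-Myc immunoprecipitates provided the readout for an ALFA-nanobody-fused binder library recombined into HEK293 landing-pad cells. Those cells were induced with 2 μg mL^−1 doxycycline, transfected with a plasmid expressing a FLAG-tagged target and a Myc-tagged standard, and lysed after 48 h. Target abundance is the per-binder median log2 ratio of FLAG to Myc barcode read proportions. Only barcodes at a proportion of ≥10^−7 in both replicates and binders with ≥3 barcodes per replicate were kept, with a 10^−6 pseudocount added before the two replicates were pooled.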

Row | Binder | median log2 fold change
1 | B1 | -0.683
2 | B2 | -0.0264
3 | B3 | -0.142
4 | B4 | -0.366
5 | B5 | -0.0889
6 | B6 | -0.114
7 | B7 | -0.661
8 | B8 | -0.249
9 | B9 | -0.16
10 | B10 | -0.571
11 | B11 | -0.255
12 | B12 | -0.4
13 | B13 | -0.285
14 | B14 | -0.214
15 | B15 | -0.405
16 | B16 | 0.043

Row | Binder | median log2 fold change
17 | B17 | -0.335
18 | B18 | -1.04
19 | B19 | 0.111
20 | B20 | -0.0395
21 | B21 | 0.0724
22 | B22 | 0.127
23 | B23 | -1.14
24 | B24 | -0.302
25 | B25 | -0.856
26 | B26 | -0.528
27 | B27 | -0.635
28 | B28 | -0.668
29 | B29 | -0.73
30 | B30 | -0.0383
31 | B31 | 0.184
32 | B32 | 0.158
